# Reference: publication PMC5540273 (PLoS ONE, 2017)
# Columns and labels:
# Conditions in all cases: concentration: 1 μM, replicates: in singlicate; n = 1
# [1] = test system: FGFR1
# [2] = test system: FGFR2
# [3] = test system: FGFR3
# [4] = test system: FGFR4
# [5] = test system: FGR
# [6] = test system: FLT1
# [7] = test system: FLT3-autoinhibited
# [8] = test system: FLT3
# [9] = test system: FLT4
# [10] = test system: FRK
# [11] = test system: FYN
# [12] = test system: GAK
# [13] = test system: T1, GCN2(Kin.Dom.2,S808G)
# T1 construct: gene EIF2AK4
# [14] = test system: GRK1
# [15] = test system: T2, GRK2
# T2 construct: gene ADRBK1
# [16] = test system: T3, GRK3
# T3 construct: gene ADRBK2
# [17] = test system: GRK4
# [18] = test system: GRK7
# [19] = test system: GSK3A
# [20] = test system: GSK3B
# 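Further: KINOMEscan kinase panel screen.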
Compound,%Inh [1],%Inh [2],%Inh [3],%Inh [4],%Inh [5],%Inh [6],%Inh [7],%Inh [8],%Inh [9],%Inh [10],%Inh [11],%Inh [12],%Inh [13],%Inh [14],%Inh [15],%Inh [16],%Inh [17],%Inh [18],%Inh [19],%Inh [20]
O=C(Nc1ccccc1F)NC1CCN(c2ccnc(Nc3ccc(F)cc3)n2)CC1 [GSK1379800],0%,0%,0%,2%,18%,29%,0%,0%,0%,0%,8%,0%,0%,0%,0%,0%,0%,0%,5%,12%
Clc1ccc(-c2nn3ncccc3c2-c2ccnc(Nc3ccc4c(c3)OCCO4)n2)cc1 [GW829116],0%,0%,0%,0%,75%,54%,0%,59%,35%,0%,0%,68%,6%,0%,0%,0%,0%,0%,24%,0%
COc1cc(Nc2nccc(-c3c(-c4cccc(NC(=O)c5c(F)cccc5F)c4)nn4ncccc34)n2)cc(OC)c1OC [GSK327238],66%,61%,31%,9%,99.1%,99.2%,0%,96.1%,99.8%,96.9%,97.5%,31%,69%,0%,0%,0%,0%,0%,11%,7%
COCCOCCOc1cc2ncc3c4ccc(C#N)cc4[nH]c3c2cc1OC,0%,25%,18%,4%,30%,17%,90.1%,99.5%,20%,16%,15%,99.3%,94.6%,29%,7%,0%,83%,0%,0%,0%
CC(=O)Nc1nc2cnc(Nc3cc(NC(=O)c4cccc(C5(C#N)CC5)c4Cl)ccc3C)nc2s1,2%,15%,0%,0%,52%,44%,0%,0%,60%,93.2%,50%,0%,19%,6%,0%,14%,14%,15%,0%,0%
COc1cc(Nc2nccc(N3CCC(NC(=O)Nc4cccc(C(C)=O)c4)C3)n2)cc(OC)c1OC (stereo not drawn) [GSK1379753],3%,0%,9%,14%,14%,19%,0%,63%,6%,0%,40%,34%,0%,2%,0%,16%,0%,0%,0%,1%
C[C@@H](Oc1cc(-n2cnc3cc(-c4ccnc(NCCS(C)(=O)=O)c4)ccc32)sc1C(N)=O)c1ccccc1Cl [GSK907232],66%,88%,81%,22%,44%,63%,29%,98.1%,96.6%,18%,14%,64%,71%,0%,0%,39%,82%,0%,0%,16%
COc1cc2c(cc1OCCN1CCNCC1)ncc1c3ccc(C#N)cc3[nH]c21,0%,16%,21%,0%,2%,6%,95.8%,98.5%,0%,0%,3%,99.3%,92.5%,3%,0%,34%,88%,0%,0%,26%
Cl.Cl.NCC(NC(=O)c1cc(-c2ccccc2)c(-c2ccnc3[nH]ccc23)s1)c1ccccc1 (stereo not drawn) [GSK1321561],15%,14%,19%,0%,35%,10%,0%,0%,2%,72%,59%,86%,0%,9%,0%,15%,0%,25%,31%,26%
CC(C)c1nc(-c2cccc(NS(=O)(=O)c3c(F)cccc3F)c2F)c(-c2ccnc(Nc3ccc(N4CCOCC4)nc3)n2)s1 [GSK2008607],60%,82%,67%,48%,98.7%,98.6%,0%,70%,99.9%,98.8%,98.2%,96.1%,100%,100%,0%,0%,0%,0%,53%,21%
Cc1cccc(Nc2nc(N[C@H]3CCNC3)ncc2C(N)=O)c1.Cl [GSK2197149],0%,0%,3%,0%,82%,24%,82%,80%,9%,15%,43%,86%,25%,0%,0%,0%,78%,0%,0%,0%
Fc1ccc(-c2ncn(C3CCNCC3)c2-c2ccnc(Oc3ccc(-c4ccccc4)cc3)n2)cc1 [SB-245391],19%,0%,0%,59%,17%,13%,1%,14%,5%,31%,20%,22%,18%,19%,12%,22%,0%,32%,0%,27%
COc1cc(Nc2nccc(-c3c(-c4cccc(NC(=O)c5c(F)cccc5F)c4)nn4ccccc34)n2)cc(OC)c1OC [GSK323521],17%,0%,12%,0%,27%,41%,0%,98.4%,20%,11%,23%,28%,29%,13%,0%,0%,16%,0%,0%,23%
Cn1cc(-c2[nH]c3cc(NC(=O)[C@H](N)C4CCCCC4)cc4c3c2C=NNC4=O)cn1,97.9%,89%,86%,97.3%,87%,81%,96.3%,100%,99.5%,0%,89%,99.8%,99.3%,11%,96.9%,100%,97.1%,40%,0%,2%
O=C(NC1CCN(c2ccnc(Nc3ccc(F)cc3)n2)C1)c1cc2ccccc2s1 (stereo not drawn) [GSK1379716],0%,3%,16%,13%,25%,20%,0%,0%,3%,18%,26%,13%,7%,3%,14%,33%,0%,0%,0%,20%
CN1CCN(CCCNc2nccc(-c3c(-c4ccc(F)cc4)nn4cc(C(F)(F)F)ccc34)n2)CC1 [GW621581],25%,0%,0%,0%,6%,33%,0%,0%,16%,5%,0%,78%,4%,0%,4%,0%,8%,0%,25%,3%
Cl.NC(=O)c1cccc(Nc2nccc(Nc3ccc(Oc4c(Cl)cccc4Cl)c(Cl)c3)n2)c1 [GW659009],0%,0%,0%,0%,31%,0%,12%,33%,0%,7%,66%,59%,0%,0%,0%,39%,4%,0%,0%,0%
Cc1ccc(S(=O)(=O)Nc2ccc(Nc3nccc(Nc4cccc5[nH]ncc45)n3)cc2)cc1 [GSK581271],0%,15%,7%,0%,56%,19%,0%,28%,5%,73%,41%,44%,0%,0%,0%,42%,0%,0%,24%,10%
